aSyn 5UTR inh: 5' untranslated region of α-synuclein, MLPCN primary screen. AID 1813. inhibition, % (tested at 7.5 µM). actives 0.82% (n = 300,000). alpha-synuclein 5'UTR reporter, inhibitor activity; in the data active means inhibition above about 60%;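 further: H4 neuroglioblastoma cells stably carrying SNCA 5'UTR luciferase fusion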
Ba/F3 V617F tox: reduce viability of Ba/F3 cells dependent on JAK2V617F; Ba/F3 EpoR-JAK2V617F viability, ATP luminescence; inhibition, % at 5.6 µM; actives 1.1% (n = 220,000); AID 1446;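 active means inhibition above the campaign mean plus 3 SD over all tested compounds, cut at about 24% in these data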;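 further: cytokine-independent growth of Ba/F3 cells driven by EpoR plus mutant JAK2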
KLF5 inh: inhibitors of KLF5 expression | DLD-1 KLF5 promoter-luciferase reporter, luminescence | inhibition, % at 5 µM | actives 0.23% (n = 290,000);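 active means inhibition above a per-plate limit of that plate's mean compound inhibition plus 3 SD, cut at about 60% in these data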;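 further: higher means less KLF5 promoter-driven luciferase light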
BaF3 parental: counter-screen for JAK2V617F inhibitors: parental Ba/F3 viability inhibitors; AID 1486; CellTiter-Glo ATP luminescence; actives 1.1% (n = 220,000); inhibition, % at 5.6 µM;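 active means inhibition above a per-campaign cutoff, the mean inhibition of all tested compounds plus 3 SD, cut at about 27% in these data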
IEC-6 cytotox: kills IEC-6 intestinal cells in KLF5 counter-screen; IEC-6 cytotoxicity, luminescence viability; inhibition, % at 5 µM; actives 0.78% (n = 290,000); AID 1825; in the data active means inhibition above about 22%
APP 5UTR inh: APP translation inhibition; SH-SY5Y APP 5'UTR-luciferase reporter, luminescence; inhibition, % at 2 µM; actives 0.82% (n = 190,000); AID 1285;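 active means inhibition above a set limit, derived from the sample mean plus 3 SD, cut at about 45% in these data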
BaF3 parental 2: parental Ba/F3 viability inhibition for JAK2V617F counter-screen. shares compounds with Ba/F3 V617F tox. CellTiter-Glo luminescence; cells kept alive by added IL-3. inhibition, % at 5.6 µM. actives 31% (n = 580). AID 1520;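 active means cell growth inhibition above the hit limit set in the earlier mutant JAK2 cell screen, cut at about 27% in these data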
JAK2V617F conf: confirmation: loss of viability in JAK2V617F-dependent Ba/F3 cells. Ba/F3 EpoR-JAK2V617F viability, CellTiter-Glo luminescence. shares compounds with Ba/F3 V617F tox. actives 66% (n = 580). inhibition, % at 5.6 µM. AID 1521;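 active means mean inhibition above the hit cutoff derived in the earlier primary screen, cut at about 25% in these data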;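 further: higher means lower luminescence from reduced cell ATP and viability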
Large screens that a line does not name were inactive (follow-up assays come after a bar, where shown). An excerpt weighted towards active compounds, which were near 2.2% of everything screened.

Cc1ccc(C)c(N2CCN(CCCNC(=O)Cn3cccc3C(=O)c3ccccc3C)CC2)c1	Ba/F3 V617F tox 41 | BaF3 parental 2 inactive | JAK2V617F conf 29
COc1cc(NC(=O)c2ccccc2)ccc1NC(=O)c1cc2ccccc2o1	none (no result: Ba/F3 V617F tox, BaF3 parental, APP 5UTR inh)
Cc1[nH]c2ccc(C(=O)NCc3ccccn3)cc2c1C	none (no result: Ba/F3 V617F tox, BaF3 parental, APP 5UTR inh)
O=C1Nc2ccccc2C1=O	none (no result: Ba/F3 V617F tox, KLF5 inh, BaF3 parental, IEC-6 cytotox, APP 5UTR inh)
CC1CN(Cc2cc(=O)[nH]c(C3CC3)n2)CC(C)O1 (configuration not stated)	Ba/F3 V617F tox 40 | BaF3 parental 2 inactive | JAK2V617F conf inactive
O=[N+]([O-])c1ccc(/C=N/Nc2ncccc2[N+](=O)[O-])s1	none (no result: Ba/F3 V617F tox, KLF5 inh, BaF3 parental, IEC-6 cytotox, APP 5UTR inh)
COc1ccc2c(Cl)c(C(=O)N/N=C3\CCCC(=O)C3)sc2c1	none
Nc1cc(=O)[nH]c(SCCSc2cc(Cl)ccc2Cl)n1	none (no result: Ba/F3 V617F tox, BaF3 parental, APP 5UTR inh)
Nc1c(-c2ccccc2)cnn1-c1ccc(C(=O)O)cc1	Ba/F3 V617F tox 53 | BaF3 parental 2 inactive | JAK2V617F conf inactive
CCOc1ccc(CCNC(=O)Cn2cccc2C(=O)c2ccccc2)cc1OCC	none
COc1cc2c(=O)n(-c3ccc(C)cc3)c(=O)n(CC(=O)c3ccc4c(c3)OCO4)c2cc1OC	none
CC(=O)c1ccc2cccc3c2c1N=CN3C	Ba/F3 V617F tox 50 | BaF3 parental 2 inactive | JAK2V617F conf inactive
CCCCN(CC)Cc1ccc(CNC(=O)Nc2ccc(Cl)cc2)o1	Ba/F3 V617F tox 47 | BaF3 parental 2 inactive | JAK2V617F conf 42
Cc1ccccc1CS(=O)(=O)c1nnc([C@H](Cc2ccccc2)NC(=O)OC(C)(C)C)o1	Ba/F3 V617F tox 37, APP 5UTR inh 70 | BaF3 parental 2 inactive | JAK2V617F conf 95
O=[N+]([O-])c1cc(/C=N/Nc2nc3ccccc3[nH]2)c(O)cc1O	Ba/F3 V617F tox 30, APP 5UTR inh 50 | BaF3 parental 2 68 | JAK2V617F conf 81
COc1ccc(CCC(=O)Nc2cc(Cl)ccc2N2CCN(C)CC2)cc1	Ba/F3 V617F tox 33 | BaF3 parental 2 inactive | JAK2V617F conf inactive
Cc1cc(F)ccc1NCc1ccncc1	Ba/F3 V617F tox 50 | BaF3 parental 2 inactive | JAK2V617F conf inactive
CC(C)(C)c1ccc(OCc2ccc(C(=O)N/N=C/c3ccc(O)c(O)c3)cc2)cc1	Ba/F3 V617F tox 101 | BaF3 parental 2 81 | JAK2V617F conf 99
COc1ccc2nc(C)cc(Sc3nc4ccccc4s3)c2c1	Ba/F3 V617F tox 32 (no result: APP 5UTR inh) | BaF3 parental 2 inactive | JAK2V617F conf 55
COC(=O)C1(C)Cc2cc(OC(C)=O)c(OC(C)=O)cc2N1 (configuration not stated)	Ba/F3 V617F tox 37 (no result: APP 5UTR inh) | BaF3 parental 2 inactive | JAK2V617F conf 46
Cc1ccc(OCC(=O)NNC(=O)C2CCCO2)c(C)c1 (configuration not stated)	none
O=C(Nc1ccccc1)c1cnc2ccccc2n1	Ba/F3 V617F tox 103 | BaF3 parental 2 inactive | JAK2V617F conf inactive
Cc1cc(C)nc(N(C#N)CCOc2ccccc2)n1	Ba/F3 V617F tox 54 | BaF3 parental 2 inactive | JAK2V617F conf inactive
COc1ccc2nc(NC(=O)CN3CCOCC3)sc2c1	Ba/F3 V617F tox 83 | BaF3 parental 2 inactive | JAK2V617F conf inactive
O=C(c1ccccc1)C(CCC(CN1CCOCC1)C(=O)c1ccccc1)CN1CCOCC1 (configuration not stated)	Ba/F3 V617F tox 44, APP 5UTR inh 90 | BaF3 parental 2 inactive | JAK2V617F conf 100
COc1ccccc1S(=O)(=O)n1cc(Cc2ccccc2)c(N)n1	Ba/F3 V617F tox 100 (no result: aSyn 5UTR inh) | BaF3 parental 2 inactive | JAK2V617F conf inactive
O=c1oc2ccc(Cl)cc2nc1/C=C(\O)c1ccco1	Ba/F3 V617F tox 34 (no result: APP 5UTR inh) | BaF3 parental 2 inactive | JAK2V617F conf 72
COc1cc(OC)c2cc(C(=O)N/N=C/c3cccc(OC)c3O)[nH]c2c1	none (no result: APP 5UTR inh)
Cc1onc(-c2ccccc2Cl)c1C(=O)N1CCN(C)CC1	none (no result: Ba/F3 V617F tox, BaF3 parental, APP 5UTR inh)
COc1cccc(-c2nc(-c3ccccc3)no2)c1	none
CC1CCCCC1NC1=NCCCS1 (configuration not stated)	none
O=C(Nc1ccc(Cl)cc1C(F)(F)F)c1ccc(Cl)cc1	none
COc1cccc(/C=N/NC(N)=S)c1OCc1ccccc1Cl	none
OCC1CCCC(n2cnc3c(=S)nc[nH]c32)O1 (configuration not stated)	Ba/F3 V617F tox 24 (no result: APP 5UTR inh) | BaF3 parental 2 inactive | JAK2V617F conf inactive
O=C(COC(=O)CN1C(=O)C2CCCCC2C1=O)NC1CCS(=O)(=O)C1 (configuration not stated)	none
O=C(c1ccc(Cn2c(=S)[nH]c3cc4c(cc3c2=O)OCO4)cc1)N1CCN(c2ncccn2)CC1	none
Cc1ccc(N(CC2CO2)S(=O)(=O)c2ccc([N+](=O)[O-])cc2)cc1 (configuration not stated)	none (no result: Ba/F3 V617F tox, BaF3 parental, APP 5UTR inh)
CCCC(=O)N(C1CC(C)C(C#N)(C#N)C1(C#N)C#N)N(C)C (configuration not stated)	Ba/F3 V617F tox 46 (no result: APP 5UTR inh) | BaF3 parental 2 inactive | JAK2V617F conf 62
COc1cccc(/C=C/C(=O)OCC(=O)Nc2ccc(N3CCOCC3)cc2)c1OC	Ba/F3 V617F tox 42 | BaF3 parental 2 inactive | JAK2V617F conf inactive
CC(C)NC(=O)Cn1c(=O)n(CC(=O)N2CCCCC2)c(=O)c2sccc21	none (no result: Ba/F3 V617F tox, BaF3 parental, APP 5UTR inh)
Cc1cccn2cc(COc3ccc(-c4ccccc4)cc3)nc12	Ba/F3 V617F tox 48 | BaF3 parental 2 43 | JAK2V617F conf 43
COc1cc(/C=N/NC(=O)c2csc3c2CCCC3)cc(OC)c1O	none
C=CCN=c1scc(C)n1/N=C/c1ccc(O)c(O)c1	Ba/F3 V617F tox 62 | BaF3 parental 2 37 | JAK2V617F conf 86
CCOc1ccc(CCNC(=O)Cn2ccc3ccccc3c2=O)cc1OCC	Ba/F3 V617F tox 101 | BaF3 parental 2 inactive | JAK2V617F conf inactive
Cc1c(C#N)c(NC(=O)CCl)n(Cc2ccccc2)c1C	Ba/F3 V617F tox 31 | BaF3 parental 2 48 | JAK2V617F conf 98
CCCc1ccc(C(=O)NNc2ccc(F)cc2)cc1	Ba/F3 V617F tox 93 (no result: APP 5UTR inh) | BaF3 parental 2 inactive | JAK2V617F conf inactive
Cc1c(C#N)c(NC(=O)CCl)n(Cc2cccs2)c1C	Ba/F3 V617F tox 36 | BaF3 parental 2 35 | JAK2V617F conf 97
CCC(C)[C@@H](NC(=O)OC(C)(C)C)c1nnc(S(=O)(=O)Cc2cccc(C)c2)o1 (some centres not stated)	Ba/F3 V617F tox 26 | BaF3 parental 2 inactive | JAK2V617F conf 66
Cc1[nH]c2ccc(F)cc2c1CCN(Cc1ccncc1)C(=S)Nc1cccc(F)c1	Ba/F3 V617F tox 27 | BaF3 parental 2 29 | JAK2V617F conf 47
CCN1CCN(S(=O)(=O)c2ccc(Cl)c(C(=O)N(C)Cc3cccc(OC)c3)c2)CC1	none (no result: Ba/F3 V617F tox, KLF5 inh, BaF3 parental, IEC-6 cytotox, APP 5UTR inh)
Cc1ccc2nc(NNC(=O)c3ccc4c(c3)OCCO4)sc2c1	none
